From PubChem BioAssay (EPA / NIEHS)
Activity calls are given as the source filed them. How the source made its calls: active means hit-call score of the fitted dose curve at least 0.9, where 1 is the maximum; inactive means score below 0.9.

test: CCTE_Simmons_MITO_max_resp_rate: CCTE's HepG2 Seahorse XF Respirometric Screening Assay at Maximal Respiratory State [uncoupled], Simmons Lab (AID 2284002); conditions: actives raise or lower the signal
Procedure: CCTE_Simmons_MITO is cell-based, respirometric assay using HepG2 cells and a Seahorse XF Analyzer to measure oxygen consumption rates over four temporal phases spanning a total of 72 minutes: pre-injection (pre-treatment), basal (following test compound injection), maximal (following FCCP uncoupler injection), and inhibited (following rotenone/antimycin A injection)CCTE_Simmons_MITO_max_resp_rate is one of 4 assay components calculated from the CCTE_Simmons_MITO assay. It is designed to make measurements of maximal respiration using a form of respirometric reporter, as detected with […] signals by Seahorse XF96 technology. Data from the assay component CCTE_Simmons_MITO_max_resp_rate was analyzed at the endpoint, CCTE_Simmons_MITO_max_resp_rate_OCR, with bidirectional fitting relative to DMSO as the negative control and baseline of activity. Using a type of respirometric reporter, measures of maximal respiration for gain or loss-of-signal activity can be used to understand cellular oxygen consumption as it relates to cellular respiration. To generalize the intended target to other relatable targets, this assay endpoint is annotated to the mitochondria intended target family, where the subfamily is respiration.
Test chemicals were administered as a titrated series of 7 concentrations from 125 nM up to 100 uM [final] prior to kinetic endpoint detection at 6 minute intervals [3 min mix followed by 3 minutes measure] for 72 minutes. Three biological replicates of technical singles were run for every chemical concentration tested. Dimethylsulfoxide [DMSO] was used as the vehicle control. The electron transport chain inhibitor fenpyroximate was used as the positive control for decreased basal respiration and was administered as a titrated series of 6 concentrations from 250 nM up to 2.75 uM [final] with technical triplicates for the top concentration only. The uncoupler 2,4-dintirophenol was used as the positive control for increased basal respiration and was administered as a titrated series of 6 concentrations from 938 nM up to 40 uM [final] with technical triplicates for the top concentration only. A Seahorse XF Analzyer is required to measure the response.

SMILES	outcome	AC50
CCCOC(=O)c1ccc(O)cc1	inactive	–
Oc1cc2ccccc2c2ccccc12	inactive	–
O=[N+]([O-])c1ccc(O)cc1	inactive	–
CN1CCN(c2ccccc2/C=C2\SCCN(c3ccc(Cl)c(Cl)c3)C2=O)CC1	inactive	–
OC1CCC(C2CCCCC2)CC1 (stereo not drawn)	inactive	–
Cc1cc(CCN2CCN(c3nsc4ccccc34)CC2)cc2c1NC(=O)CC2(C)C	–	17 µM (active)
CCc1nn(C2CCCCC2)c2cc(C3(C#N)CCC(C(=O)O)CC3)ccc12 (stereo not drawn)	–	25 µM (active)
Nc1cccc2c(N)cccc12	inactive	–
CCCCCCCCCCCCN1CCCC1=O	–	34.8 µM (active)
O=C(O)Cc1cc(I)c(Oc2cc(I)c(O)c(I)c2)c(I)c1	inactive	–
NC(=O)N1C(=O)C(C(=O)c2cc(Cl)cs2)c2cc(F)c(Cl)cc21 (stereo not drawn)	–	17.7 µM (active)
CC[C@H](c1ccc(O)cc1)[C@@H](CC)c1ccc(O)cc1	–	30 µM (active)
NC(=O)N(O)[C@@H]1C=C[C@H](Oc2cccc(Oc3ccc(F)cc3)c2)C1	–	32.4 µM (active)
